Results on seven compounds are retold here after PubChem BioAssay (Tox21).

The structures appear in SMILES notation. Results filed as inconclusive are left out. The source made the active and inactive calls. Unless noted, calls come from the whole dose curve; as a rule, active = well fitted curve in the direction sought with a large enough effect in the repeat runs; inconclusive = weak or mixed curves; inactive = no such curve, though single readings can be large; an effect the other way counts as inactive or inconclusive.

A short description of assay [1]: qHTS assay for small molecule agonists of the p53 signaling pathway (AID 651631; calls by dose curve; note: nearly all actives have a fitted effect of over 15% in size). The settings on record: HCT-116 p53RE-bla reporter, beta-lactamase FRET ratio, 16 h; series mostly up to 73.3 µM. In short, it runs like this:
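HCT-116 cells carrying a beta-lactamase reporter under p53 response elements were dosed with compound for 16 h at 37 °C. LiveBLAzer B/G FRET substrate was then added for 2 h at room temperature, and fluorescence intensity was read to detect pathway agonism.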

Assay [2] can be described thus: qHTS assay for small molecules that induce genotoxicity in human embryonic kidney cells expressing luciferase-tagged ATAD5 (AID 651632). Note: nearly all actives have a fitted effect of over 15% in size. The settings on record: HEK293T ATAD5-luciferase induction, 16 h; series mostly up to 83.3 µM. In short, it runs like this: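 Reporter cells (HEK293T) express luciferase-tagged ATAD5, a protein that accumulates after DNA damage. Treat 16 hr at 37C/5% CO2, add Amplite, wait 30 min at RT, and read luminescence.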
A general note: qHTS replaces the single test concentration by a dilution series.

Assay [3] in a line: qHTS assay for small molecule disruptors of the mitochondrial membrane potential - cell viability (AID 720634; calls by dose curve;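 note: human HepG2 liver cancer cells; nearly all actives have a fitted effect of over 20% in size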). The settings on record: HepG2 viability, ATP luminescence (CellTiter-Glo), 1 h; series mostly up to 83.2 µM. In short, it runs like this: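 Measuring cytotoxicity alongside mitochondrial potential, the screen quantified ATP by luminescence in HepG2 cells after 1 hr compound incubation and a 30 min room-temperature CellTiter-Glo step.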

Assay [4] is described as follows: qHTS assay for small molecule disruptors of the mitochondrial membrane potential (AID 720635). The settings on record: HepG2 mitochondrial membrane potential, Mito-MPS dye ratio; series mostly up to 83.2 µM. In short, it runs like this:
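Mitochondrial membrane potential tracked with Mito-MPS dye, red aggregates (ex 540/em 590 nm) against green monomers (ex 490/em 535 nm). Compound treatment 1 hr at 37C, dye 30 min in HepG2.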

The nature of assay [5]: qHTS assay to test for compound auto fluorescence at 590 nm (red) in HepG2 cells (AID 720674). The settings on record: HepG2 autofluorescence, red 540/590 nm, 1 h; series mostly up to 91.3 µM. A digest of the protocol:
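1 hr compound incubation on HepG2 cells, 37 C, 5% CO2; plate read ex 540 nm / em 590 nm; intensities reported as Rose Bengal sodium equivalents.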

Assay [6] can be described thus: qHTS assay to test for compound auto fluorescence at 535 nm (green) in HepG2 cells (AID 720675). The settings on record: green autofluorescence 485/535 nm, 1 h; series mostly up to 91.3 µM.
A short description of assay [7]: qHTS assay to test for compound auto fluorescence at 460 nm (blue) in HEK293 cells (AID 720678). The settings on record: blue autofluorescence 405/460 nm; series mostly up to 91.3 µM. In short, it runs like this:
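Measured: blue fluorescence (Ex 405/Em 460 nm) of compound-treated HEK293 cells, incubated overnight at 37C with 5% CO2 and scaled to triamterene equivalents.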

Assay [8] can be described thus: qHTS assay to test for compound auto fluorescence at 590 nm (red) in HEK293 cells (AID 720679). The settings on record: red autofluorescence 540/590 nm; series mostly up to 91.3 µM. A digest of the protocol: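 Using HEK293 cells at 2,000 per well, the screen added 23 nL of each compound after cell attachment and incubated overnight (37C, 5% CO2). The plate reader then captured red-label fluorescence, Ex/Em 540/590nm.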

Assay [9] is described as follows: qHTS assay to test for compound auto fluorescence at 535 nm (green) in HEK293 cells (AID 720680). The settings on record: green autofluorescence 485/535 nm; series mostly up to 91.3 µM.
Assay [10] in a line: qHTS assay to test for compound auto fluorescence at 535 nm (green) in HEK293 cell free culture (AID 720682). The settings on record: cell-free medium, green autofluorescence 485/535 nm, stronger effect = higher value; series mostly up to 91.3 µM. A digest of the protocol:
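Green-label autofluorescence (485 nm excitation, 535 nm emission) measured on compound added to cell-free culture medium (DMEM, 10% FBS). Output is expressed relative to fluorescein.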

Assay [11] can be described thus: qHTS assay to test for compound auto fluorescence at 590 nm (red) in HEK293 cell free culture (AID 720683). The settings on record: cell-free medium autofluorescence, Ex540/Em590 red; series mostly up to 91.3 µM. A digest of the protocol:
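Red-channel autofluorescence of compounds in culture medium (DMEM, 10% FBS), no cells, measured at 540/590 nm. Rose Bengal sodium is the reference fluorophore for equivalence.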

A short description of assay [12]: qHTS assay to test for compound auto fluorescence at 590 nm (red) in HepG2 cell free culture (AID 720684). The settings on record: cell-free medium autofluorescence, red 540/590 nm; series mostly up to 91.3 µM. A digest of the protocol:
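Plate contents were MEM with 10% FBS plus test compound or DMSO, no cells. Fluorescence was recorded with 540 nm excitation and 590 nm emission.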

Assay [13] can be described thus: qHTS assay to test for compound auto fluorescence at 460 nm (blue) in HepG2 cell free culture (AID 720685). The settings on record: Cell-free culture medium, blue autofluorescence 405/460 nm; series mostly up to 91.3 µM. A digest of the protocol: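 Compound (23 nL) or DMSO pinned into cell-free MEM with 10% FBS; blue fluorescence read at 405/460 nm excitation/emission, expressed as auto-fluorescence equivalency to triamterene.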

The nature of assay [14]: qHTS assay to test for compound auto fluorescence at 535 nm (green) in HepG2 cell free culture (AID 720686). The settings on record: Cell-free medium, green autofluorescence 485/535 nm; series mostly up to 91.3 µM.
Assay [15] is described as follows: qHTS assay to test for compound auto fluorescence at 460 nm (blue) in HepG2 cells (AID 720687). The settings on record: autofluorescence 405/460 nm, 1 h; series mostly up to 91.3 µM. In short, it runs like this:
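Blue-channel autofluorescence (Ex/Em 405/460 nm, triamterene-equivalent) was measured after 1 hr compound exposure at 37 C, 5% CO2. Cells were HepG2, plated overnight at 37 C in MEM plus 10% FBS.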

Assay [16] has as its target Glucocorticoid receptor (Homo sapiens) (UniProt P04150). The assay can be described thus: qHTS assay to identify small molecule agonists of the glucocorticoid receptor (GR) signaling pathway (AID 720691; active = well fitted activation curve with a large enough effect in the signal ratio in the repeat runs, not every such curve was filed as active; the % refers to the signal ratio). The settings on record: GR-bla HeLa, beta-lactamase reporter ratio, 18 h; series mostly up to 62.4 µM. A digest of the protocol: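 Reporter read-out: fluorescence intensity following 2 h room-temperature LiveBLAzer B/G FRET substrate loading. Prior step: GR-bla HeLa cells held 4 h, then treated 18 h at 37 C.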

Assay [17] shares this target. Put plainly: qHTS assay to identify small molecule antagonists of the glucocorticoid receptor (GR) signaling pathway (AID 720692; active = well fitted inhibition curve with a large enough effect in the signal ratio in the repeat runs, not every such curve was filed as active; the % refers to the signal ratio; note: potency is the fitted concentration of half-maximal effect). The settings on record: GR-bla HeLa, beta-lactamase FRET ratio, dexamethasone-stimulated, 18 h; series mostly up to 58.5 µM. A digest of the protocol:
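Dexamethasone (5 nM final) stimulated a stably integrated GRE-beta-lactamase reporter in HeLa cells during 18 h co-incubation with compounds; signal was quantified as fluorescence intensity of B/G FRET substrate after 2 h.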

Assay [18] can be described thus: qHTS assay for small molecule agonists of the p53 signaling pathway - cell viability (AID 651633; calls by dose curve; note: nearly all actives have a fitted effect of over 30% in size). The settings on record: p53RE-bla HCT-116 viability, ATP luminescence, 16 h; series mostly up to 83.3 µM. A digest of the protocol:
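Viability counter-read: CellTiter-Glo luminescence (30 min, room temperature) in the same p53RE-bla plates. These plates had been exposed to compounds for 16 h at 37 C.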

Assay [19] is described as follows: qHTS assay for small molecules that induce genotoxicity in human embryonic kidney cells expressing luciferase-tagged ATAD5 - cell viability (AID 651634; calls by dose curve; note: nearly all actives have a fitted effect of over 25% in size). The settings on record: HEK293T ATAD5-luc cells viability, CellTiter-Fluor, 15.5 h; series mostly up to 83.3 µM. In short, it runs like this: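 Seeding of 2,000 HEK293T ATAD5-luciferase cells per well preceded pin-tool compound transfer. Plates sat 15.5 hr at 37C under 5% CO2, then fluorescence was read after 30 min with CellTiter-Fluor.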

A short description of assay [20]: qHTS assay to test for compound auto fluorescence at 460 nm (blue) in HEK293 cell free culture (AID 720681). The settings on record: cell-free medium, autofluorescence 405/460 nm (blue); series mostly up to 91.3 µM. In short, it runs like this:
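Blue fluorescence (Ex 405/Em 460 nm, triamterene-equivalent) was read immediately after pin transfer of compound or DMSO into medium (DMEM, 10% FBS) without cells.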

Glucocorticoid receptor (Homo sapiens), sequence (P04150 whole entry, looked up): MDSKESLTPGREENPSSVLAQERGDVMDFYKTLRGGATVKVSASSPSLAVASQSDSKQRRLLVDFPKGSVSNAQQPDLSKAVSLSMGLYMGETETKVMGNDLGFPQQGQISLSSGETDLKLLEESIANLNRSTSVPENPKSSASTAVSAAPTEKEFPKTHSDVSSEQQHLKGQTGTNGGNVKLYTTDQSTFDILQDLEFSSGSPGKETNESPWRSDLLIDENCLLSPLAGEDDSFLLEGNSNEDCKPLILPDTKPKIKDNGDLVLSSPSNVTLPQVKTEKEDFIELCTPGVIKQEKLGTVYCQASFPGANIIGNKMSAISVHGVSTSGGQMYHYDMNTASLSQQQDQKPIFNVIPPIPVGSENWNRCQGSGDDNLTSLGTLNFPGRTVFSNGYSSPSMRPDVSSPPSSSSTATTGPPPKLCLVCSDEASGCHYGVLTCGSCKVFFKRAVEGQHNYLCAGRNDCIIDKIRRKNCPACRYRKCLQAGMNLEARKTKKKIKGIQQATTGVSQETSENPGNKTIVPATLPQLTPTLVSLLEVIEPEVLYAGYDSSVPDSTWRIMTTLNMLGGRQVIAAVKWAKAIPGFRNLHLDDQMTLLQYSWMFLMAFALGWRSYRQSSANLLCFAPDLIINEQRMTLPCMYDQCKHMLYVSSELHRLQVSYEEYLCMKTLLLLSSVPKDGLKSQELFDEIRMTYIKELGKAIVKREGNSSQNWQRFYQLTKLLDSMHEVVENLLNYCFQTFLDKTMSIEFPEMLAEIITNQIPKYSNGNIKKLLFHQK

Regarding `Cc1c[nH]c2ccccc12`, the Potency entry in [1], in [2], in [4], in assay [7], in [13] and in [15] was “inactive” in each case. Moreover, the Potency entry in assay [16] and in [17] was “inactive” throughout. The outcome in assay [3], in assay [5], in assay [6], in [8], in [9] and in [10] was inactive. Moreover, the result in assay [11], in assay [12] and in [14] was inactive.

Regarding `CC(C)OC(=O)c1ccccc1C(=O)OC(C)C`, the Potency result in assay [2], in assay [18], in [19], in [4], in assay [7] and in assay [20] was “inactive” each time. Further, the Potency result in [13], in [15], in assay [16] and in assay [17] was “inactive” in each case. Further, the compound was classed as inactive in [3], in assay [5], in assay [6], in assay [8], in assay [9] and in [10]. Besides, the call in [11], in assay [12] and in assay [14] was inactive.

In the case of `CCc1ccc(C)cc1`, the Potency entry in assay [1], in assay [2], in assay [19], in assay [7], in assay [20] and in assay [13] was “inactive” in each case. The Potency result in [15], in [16] and in assay [17] was “inactive” each time. The compound was called inactive in assay [3], in assay [5], in assay [6], in [8], in [9] and in assay [10]. Also, the call in [11], in [12] and in assay [14] was inactive.

Turning to `CCCCCC`, the Potency result in assay [1], in assay [18], in [7], in assay [20], in assay [13] and in assay [15] was “inactive” throughout. Besides, the Potency result in [16] and in assay [17] was “inactive” in each case. For the same compound, the call in assay [3], in assay [5], in assay [6], in assay [8], in assay [9] and in assay [10] was inactive. Moreover, the call in assay [11], in assay [12] and in assay [14] was inactive.

Regarding `COC1CCC=CO1` (centres undefined), the Potency entry in [2], in [18], in assay [19], in assay [4], in assay [7] and in [20] was “inactive” each time. Moreover, the Potency entry in [13] and in [15] was “inactive” each time. In addition, the compound was called inactive in assay [3], in assay [5], in [6], in assay [8], in assay [9] and in assay [10]. The outcome in assay [11], in [12] and in assay [14] was inactive.

As for `ClC1=C(Cl)C1(Cl)Cl`, the Potency entry in assay [1], in assay [2], in assay [4], in assay [7], in [20] and in assay [13] was “inactive” throughout. The Potency entry in assay [15] was “inactive”. Also, the outcome in assay [3], in assay [5], in assay [8], in [9], in [10] and in assay [11] was inactive. Further, the compound was called inactive in [12] and in assay [14].

In the case of `C[C@@H]1[C@H](O)[C@@H](C)/C=C/C=C\C=C\C=C\C=C\C=C\C=C\[C@H](O[C@@H]2O[C@H](C)[C@@H](O)[C@H](N)[C@@H]2O)C[C@@H]2O[C@](O)(C[C@@H](O)C[C@@H](O)[C@H](O)CC[C@@H](O)C[C@@H](O)CC(=O)O[C@H]1C)C[C@H](O)[C@H]2C(=O)O` (stereo in doubt), the Potency entry in assay [1], in assay [2], in assay [7], in assay [20], in [13] and in assay [15] was “inactive” each time. In [16], the Potency result is “inactive”. The result in assay [3], in assay [5], in assay [8], in assay [9], in assay [10] and in assay [11] was inactive. The result in assay [12] and in assay [14] was inactive. Further, the Potency in [17] is 49 µM (active).
